Compound activity: PubChem, National Center for Advancing Translational Sciences (NCATS)
HCV inhibitor: inhibitors of hepatitis C virus infection; Huh7.5.1 HCVcc-Cre infection, luciferase reporter, 44 h; Potency, µM (top dose mostly 41.8 µM), most hits filed as inhibitors; 3.4% of 340,000 active; AID 651820
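Infectious HCVcc-Cre (~0.5 moi) was added to cells just after compound, with cells seeded 4 h earlier at 1,000 per well. Luciferase activity after 44 h culture reported infection; substrate was incubated 15 min at room temperature before reading.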
LASV entry inh: blocks Lassa virus binding to or entry into cells | Lassa virus pseudotype entry inhibition, cell reporter | 1.2% of 300,000 active | Potency, µM (highest dose often 37.9 µM), actives largely listed as inhibitors | AID 540256; calls by dose curve; tested in HEK293 cells; note: nearly all actives have a fitted effect of over 50% in size
FMDV inh: antivirals against foot and mouth disease virus. Potency, µM (titrated, usually from 57.9 µM), hits mostly inhibitors. 1.2% of 410,000 active. FMDV antiviral cell-based qHTS. AID 1159524; calls by dose curve; tested in HEK293T cells; note: read-out not given here; nearly all actives have a fitted effect of over 45% in size
HCMV inh: human cytomegalovirus inhibition; 4.5% of 410,000 active; HFF cells, HCMV-luciferase reporter, 72 h; hits give low values; activity change, negative = inhibition, % at 57.5 µM; in the data active = activity change below about -60%; inconclusive = no clear call, values can overlap the other calls; inactive = above about -39%
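Compounds were evaluated in HFFs infected with an HCMV luciferase reporter virus (MOI 1 PFU/cell). Luciferase in lysates collected 72 h post infection served as the replication measure.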
Marburg entry inh: blocks Marburg virus binding to or entry into cells; AID 540276; Marburg virus pseudotyped entry inhibition, cell reporter; 1.8% of 300,000 active; Potency, µM (highest dose often 37.8 µM), actives largely listed as inhibitors; calls by dose curve; tested in HEK293 cells
HCV confirm: HCV inhibition, cherry-pick confirmation; shares compounds with HCV inhibitor; HCVcc-Cre infectious virus cell assay, luciferase, inhibition; Potency, µM (highest dose often 41.8 µM), hits mostly inhibitors; 78% of 640 active; note: nearly all actives have a fitted effect of over 80% in size
HCV host tox: host cell cytotoxicity counter-screen for HCV inhibitors | shares compounds with HCV inhibitor | HCV host cell line cytotoxicity counterscreen | Potency, µM (doses to about 41.8 µM), usual class: inhibitors | 22% of 640 active | AID 720576;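 note: 44 h compound exposure; nearly all actives have a fitted effect of over 55% in size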
A number is an active result; . = inactive; ? = inconclusive; / = no result given. A selection: hits, their analogues and other compounds. The true share with any hit is near 7.9%. Unless noted, calls come from the whole dose curve; as a rule, active = well fitted curve in the direction sought with a large enough effect; inconclusive = small, poorly fitted or top-dose-only effect, or another doubt; inactive = no such curve, though single readings can be large; an effect the other way counts as inactive or inconclusive.

SMILES | HCV inhibitor | LASV entry inh | FMDV inh | HCMV inh | Marburg entry inh | HCV confirm | HCV host tox
CC(C)(C)c1cc(OC(=O)C2CCCC2)ccc1O | . | . | . | . | . | / | /
Cc1ccc(N(C(=O)CCl)C(C(=O)NC2CCCCC2)c2cccnc2)cc1C (stereo unspecified) | 0.891µM | 7.94µM | 7.94µM | -98.9 | ? | 0.499µM | 0.396µM
COC(=O)c1cc(C(=O)c2ccc(Cl)cc2)n2c(=O)/c(=C\N(C)C)sc12 | 2.82µM | . | . | . | . | 7.91µM | .
O=C(NC1CCS(=O)(=O)C1)/C(=C/c1ccco1)NC(=O)c1ccccc1 (stereo unspecified) | 7.08µM | . | . | . | . | . | .
CCCCCCCCCCCCCCCCCCNC(=O)OC[C@@H](COP(=O)([O-])OCC[n+]1ccsc1)OC | / | / | / | / | . | / | /
O=C(COC(=O)c1ccc(O)cc1O)Nc1cccc2ccccc12 | . | / | . | . | / | / | /
CSc1nc(Oc2cccc(C(F)(F)F)c2)cc(C(F)(F)F)n1 | . | . | . | . | ? | / | /
Clc1ccc2c(c1)NC(c1ccncc1)=NC(c1cccs1)=N2 | / | . | . | . | . | / | /
COc1cc2c(cc1OC)C(C)N(C(=O)[C@@H](NC(=O)c1ccccc1)C(C)C)CC2 (stereo partly specified) | 1.41µM | ? | . | ? | ? | ? | .
COc1ccc(C(=O)Nc2cc(OC)cc3cccnc23)cc1 | ? | / | . | . | / | 14.1µM | .
COc1cccc(C(=O)Nc2ccc3c(c2)CCCN3C(=O)c2cccs2)c1OC | 4.47µM | ? | . | . | / | 25µM | ?
Cc1ccccc1-c1nc(CN2CCC(C(=O)NCCCN3CC(C)CC(C)C3)CC2)c(C)o1 (stereo unspecified) | 1.26µM | ? | . | . | ? | 1.41µM | ?
Cc1cccc(NC(=O)C2CCN(S(=O)(=O)c3cccc4nsnc34)CC2)c1C | / | . | . | . | . | / | /
COc1ccc(N2C(=O)CC(C)(C)CC2=O)cc1OC | . | / | . | . | / | / | /
CCOc1ccccc1NC(=O)CSc1nnc(Cc2ccc(OC)cc2)c(=O)n1N | ? | . | . | . | . | 7.91µM | .
COc1cc2sc(C)nc2c2sccc12 | 2.24µM | . | . | . | . | 25µM | .
COC(C)(C)[C@@H](O)COc1c2ccoc2cc2oc(=O)ccc12 | ? | / | . | . | / | / | /
COc1ccc(Cn2ccc3nc(C)c(C(=O)Nc4cc(C)cc(C)c4)cc3c2=O)cc1 | / | . | . | . | / | / | /
COc1cc(/C=C/c2nc3ccccc3s2)cc(OC)c1O | ? | ? | . | . | . | / | /
O=C(NCC1Cc2cccc(-c3cnccn3)c2O1)c1ccc(F)c(Cl)c1 (stereo unspecified) | / | / | . | / | / | / | /
CC(Oc1ccc(Cl)cc1Cl)c1nc(-c2ccc(NC(=O)c3ccncc3)cc2)no1 (stereo unspecified) | 2.82µM | ? | 15.8µM | -100.7 | ? | 7.05µM | 11.2µM
CCOC(=O)OC[C@H]1O[C@H](C#Cc2ccc(C)cc2C)C=C[C@@H]1OC(=O)OCC | / | / | / | / | . | / | /
CCc1sc(C(=O)NCCc2ccc(S(N)(=O)=O)cc2)cc1C | ? | . | . | . | . | / | /
O=C(O)c1ccccc1C(=O)Nc1nc(-c2ccc3ccccc3c2)cs1 | ? | / | . | . | / | / | /
O=C(CSc1nccn1-c1cccc(Cl)c1)Nc1ccc2c(c1)OCO2 | / | . | . | . | / | / | /
SMILES | HCV inhibitor | LASV entry inh | FMDV inh | HCMV inh | Marburg entry inh | HCV confirm | HCV host tox
Cc1ccccc1NC(=O)c1cc2sccc2n1Cc1ccc(F)cc1 | / | . | . | . | ? | / | /
CCn1c(=O)c2cc(C(=O)Nc3ccccc3OC)sc2c2ccccc21 | ? | / | . | . | / | 14.1µM | .
COc1ccc(CNC(=O)c2ccc3c(=O)n4c(nc3c2)CCCCC4)cc1OC | ? | ? | ? | -74.5 | ? | 7.91µM | ?
Cc1ccc(S(=O)(=O)NC(=O)Nc2ccc(C)cc2C)cc1 | . | / | . | . | / | / | /
Cc1ccc(-n2c(=O)c3ccc(C(=O)NCc4ccco4)cc3n(Cc3ccc(Cl)cc3)c2=O)cc1 | / | . | . | ? | . | / | /
CCOCc1c(C(=O)Nc2cc(OCC)c(N3CCOCC3)cc2OCC)oc2ccccc12 | . | . | ? | . | . | / | /
CCOc1cc(CNCCc2ccc(S(N)(=O)=O)cc2)cc(Cl)c1OCc1ccccc1 | 1.58µM | ? | 20µM | -60.5 | ? | 4.45µM | 12.5µM
CN(C)S(=O)(=O)N1CCC(Oc2cccc(C(=O)NC3CCCCCC3)c2)CC1 | 2.82µM | ? | ? | -89.7 | ? | 4.45µM | 7.91µM
Cc1cc(/C=C(\C#N)C(=O)Nc2ccccc2)c(C)n1-c1ccc2c(c1)OCO2 | ? | ? | . | . | ? | 17.7µM | .
C=C(CN(C)C)C(=O)c1cc(C)ccc1C | ? | ? | ? | -98.9 | ? | 8.87µM | 7.91µM
CCOc1cccc2sc(N(CCCN(C)C)C(=O)c3ccc(S(=O)(=O)N(C)Cc4ccccc4)cc3)nc12 | 5.01µM | ? | ? | ? | ? | 14.1µM | .
Nc1ccc2c(c1)C(=O)c1ccc(Br)cc1-2 | ? | . | . | . | . | . | .
CCn1c(=NC(=O)C2COc3ccccc3O2)sc2c(C)ccc(OC)c21 (stereo unspecified) | ? | / | ? | ? | / | 12.5µM | .
Cc1ccc(C2=NCCn3c2c2ccc([N+](=O)[O-])cc2[n+]3[O-])cc1 | ? | / | . | . | / | 22.3µM | .
O=C(NC1=NCCS1)c1ccccc1F | . | ? | . | . | . | / | /
O=C(NC(Nc1ncc(S(=O)(=O)c2ccc([N+](=O)[O-])cc2)s1)(C(F)(F)F)C(F)(F)F)c1ccc(Cl)cc1 | 4.47µM | ? | ? | -96.4 | 3.16µM | 4.45µM | 7.91µM
N#Cc1ccccc1CSc1ccc(-c2nc3ccccc3[nH]2)cn1 | 8.91µM | . | / | . | ? | ? | 14.1µM
Cn1c(CCC(=O)Nc2ccc(F)cc2)nc2cc(S(=O)(=O)N3CCOCC3)ccc21 | . | . | . | . | . | / | /
O=C(NCCN1CCCCC1)c1cc(OCC(F)(F)F)ccc1OCC(F)(F)F | . | . | . | . | . | / | /
C/C(=N/Nc1nc(-c2ccccc2)cc(-c2ccc(F)cc2)n1)c1cccc(N)c1 | 8.91µM | ? | . | . | . | 14.1µM | ?
CCOC(=O)Nc1ccc(NCc2ccc(F)cc2)nc1N | 0.891µM | ? | . | . | ? | . | .
COc1ccc(-c2nc(-c3ccccc3OC)no2)cc1OC | ? | . | . | . | . | 22.3µM | .
Cc1cc(Cl)ccc1OCC(=O)Nc1ccccc1CO | 3.16µM | ? | . | . | . | 7.91µM | .
COCCCNCCOCCSc1ccc(Cl)cc1 | ? | . | . | ? | ? | / | /
COc1ccc(N(CC(=O)NC2CCS(=O)(=O)C2)S(=O)(=O)c2ccc(Cl)c(Cl)c2)cc1 (stereo unspecified) | . | ? | . | . | . | / | /
Oc1cc(-c2nc3ccccc3s2)cc2c1OCCN(Cc1cn[nH]c1-c1ccc(Cl)cc1)C2 | / | / | . | / | / | / | /
